Results taken from the supplement of paper PMC6555819.

How the values were obtained:
Test in all cases: PBM binding z-score (relative to random genomic background probes); higher = stronger binding; sequences stand for … in GC…GCGATTGACAGCGTAGAATGAAGG
[1] = system: PPARg:RXRa DBDmut IVT, anti-RXR (DBD mutation: RXRa K156A/R161A, NR concentration 270 nM, RXRa partner concentration 90 nM)
Outline: (§1)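 Probes were double-stranded and carried 34-nt variable regions with direct-repeat seeds, single-nucleotide variants, half-site ablations and random human genomic background sequences, printed on custom Agilent 4×180K protein-binding microarrays. Arrays were incubated 1 h with ligand-free nuclear receptor dimers in PBS pH 7.4, 2% milk, 0.02% Triton X-100, 1 mM DTT, 0.2 mg/mL BSA and 0.4 mg/ml salmon testes DNA. Antibodies against each partner (one per run) detected binding, and scanned fluorescence was regression-normalized. Binding z-scores use the random background probes as reference.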

[2] = system: PPARg:RXRa IVT, anti-PPARg (NR concentration 270 nM, RXRa partner concentration 90 nM)
Outline: as §1

[3] = system: PPARg DBDmut:RXRa IVT, anti-PPARg (DBD mutation: PPARg1 K132A/R137A, NR concentration 270 nM, RXRa partner concentration 90 nM)
Outline: as §1

[4] = system: PPARg DBDmut IVT, anti-PPARg (DBD mutation: PPARg1 K132A/R137A, NR concentration 270 nM)
Outline: as §1

[5] = system: PPARg homodimer (NR concentration 180 nM)
Outline: as §1

[6] = system: PXR:RXRa (NR concentration 270 nM, RXRa partner concentration 90 nM)
Outline: as §1

[7] = system: PXR homodimer (NR concentration 270 nM)
Outline: as §1

[8] = system: RARa:RXR (NR concentration 270 nM, RXRa partner concentration 90 nM)
Outline: as §1

[9] = system: RARa homodimer (NR concentration 270 nM)
Outline: as §1

[10] = system: RARb:RXRa (NR concentration 270 nM, RXRa partner concentration 90 nM)
Outline: as §1

[11] = system: RARb homodimer (NR concentration 270 nM)
Outline: as §1

[12] = system: RARg:RXRa (NR concentration 270 nM, RXRa partner concentration 90 nM)
Outline: as §1

[13] = system: RARg homodimer (NR concentration 270 nM)
Outline: as §1

[14] = system: RXRa DBDmut IVT, anti-RXR (DBD mutation: RXRa K156A/R161A, NR concentration 90 nM)
Outline: as §1

[15] = system: RXRa homodimer (NR concentration 180 nM)
Outline: as §1

[16] = system: THRa:RXRa (NR concentration 90 nM, RXRa partner concentration 90 nM)
Outline: as §1

[17] = system: THRa homodimer (NR concentration 90 nM)
Outline: as §1

[18] = system: VDR:RXRa (NR concentration 270 nM, RXRa partner concentration 90 nM)
Outline: as §1

[19] = system: VDR homodimer (NR concentration 270 nM)
Outline: as §1

| Sequence | PBM binding z-score [1] | PBM binding z-score [2] | PBM binding z-score [3] | PBM binding z-score [4] | PBM binding z-score [5] | PBM binding z-score [6] | PBM binding z-score [7] | PBM binding z-score [8] | PBM binding z-score [9] | PBM binding z-score [10] | PBM binding z-score [11] | PBM binding z-score [12] | PBM binding z-score [13] | PBM binding z-score [14] | PBM binding z-score [15] | PBM binding z-score [16] | PBM binding z-score [17] | PBM binding z-score [18] | PBM binding z-score [19] |
| --- | --- | --- | --- | --- | --- | --- | --- | --- | --- | --- | --- | --- | --- | --- | --- | --- | --- | --- | --- |
| TTAACAAGGTGAGCTGAGGTCGTTGATCCAACTC | 1.96 | 2.33 | -0.0875 | 0.378 | -0.141 | 4.89 | 0.519 | 1.62 | -0.64 | 1.66 | 1.42 | 1.03 | 1.09 | 0.404 | 1.42 | 4.55 | 2.04 | 4.08 | 1.8 |
| CCTACTGGGCCAAAAAGGTCATGGATGCCGATAA | 3.31 | 4.16 | 0.474 | -0.298 | 4.05 | 4.81 | 0.732 | 5.53 | 1.87 | 4.27 | 1.31 | 5 | 4.57 | 0.231 | 5.58 | 3.41 | 1.05 | 4.54 | 1.81 |
| GCATATAGGTAATACAAGTTGAAAGTCCGATTGT | 4.35 | 2.61 | 1.06 | 0.954 | 0.423 | 0.787 | 0.733 | 0.761 | 0.554 | 0.148 | 0.185 | 0.232 | 0.481 | 0.331 | 0.404 | 1.76 | -0.418 | 0.409 | 0.193 |
| CAAACTAGGTCAACGTCAAAGTCGGTTTGTGCCA | 8.75 | 8.75 | 5.16 | 4.41 | 2.59 | 1.58 | 0.241 | 2.38 | 0.739 | 4.11 | 3.56 | 4.05 | 4.97 | 1.68 | 2.9 | 3 | 1.02 | 1.83 | 1.07 |
| TCGAGTAGGTTAGTCGGGGCATTTAGCCAACATA | 2.28 | 1.85 | -0.436 | -0.412 | 0.35 | 0.275 | -0.067 | 0.501 | -0.283 | 0.582 | 0.426 | 0.175 | -0.0384 | 0.477 | 0.261 | 1.12 | -0.042 | 2.2 | 0.418 |
| CCTTACGGGTCAGTCCAGGTTATAGCATCGGAGT | 1.7 | 2.05 | -0.331 | -0.72 | 1.36 | 4.25 | 0.276 | 2.69 | 0.405 | 3.31 | 2.69 | 3.23 | 3.53 | 0.751 | 2.55 | 4.66 | 0.627 | 2.9 | 1.12 |
| CCTACTGGGGCAAAGGTTACCATACTCAGTACGA | 5.92 | 7.16 | 3.64 | 1.43 | 4.58 | 2.6 | -0.144 | 4.19 | -0.0268 | 2.6 | 2.27 | 3.72 | 1.99 | 0.241 | 3.86 | 1.85 | -0.303 | 1.86 | 0.381 |
| TAGCCTAGGTCAGCTCGGGCCAGTATACGCTATA | 1.01 | 1.73 | -1.19 | -1.03 | 0.105 | 1.77 | -0.949 | 1.39 | -0.994 | 3.65 | 2.59 | 3.06 | 4.25 | -0.297 | 1.54 | 4.27 | 0.31 | 0.763 | -0.788 |
| ATCTCTAGGTAAGAGTTCAGTGAATCCCGAGGAT | 1.35 | 2.7 | 0.769 | 1.17 | 1.09 | 2.32 | 2.16 | 0.952 | 0.264 | 1.96 | 1.91 | 1.21 | 1.51 | 1.71 | 1.16 | 0.872 | 0.129 | 2.22 | 3.85 |
| TCTTGTAGATCATTAGAGGTTAAGAAAGTGCGCT | 1.84 | 1.01 | 0.756 | 0.793 | 0.628 | 3.16 | 0.436 | 1.89 | 0.575 | 1.01 | 1.19 | 0.881 | 0.586 | 0.77 | 1.42 | 2.67 | -0.124 | 2.09 | 0.446 |
| CAAACTAGGTCACCCGAAGGTCAAAGTCCGCATG | 8.43 | 8.81 | 7.92 | 7.09 | 11.1 | 6.02 | 2.67 | 7.7 | 3.95 | 5.29 | 5.43 | 7.91 | 6.9 | 2.35 | 6.29 | 4.45 | 3.04 | 5.75 | 4.18 |
| AGAACGAGGGCACGCGGAGTTGATAGCAGAGTAG | 4.28 | 4.01 | 0.563 | -0.521 | 0.0413 | 1.45 | -0.14 | 1.12 | -0.653 | 2.64 | 1.42 | 2.32 | 2.41 | 1.91 | 1.66 | 1.82 | -0.0223 | 1.95 | 1.18 |
| CCTTACGAGTCACGAGGTTATAGCACGACGAGCG | 0.274 | 0.318 | 0.557 | 0.13 | 1.26 | 1.25 | 0.811 | 1.79 | 1.56 | 0.971 | 1.11 | 1.27 | 1.04 | 0.554 | 1.8 | 1.9 | 1.19 | 1.7 | 1.26 |
| AGAATGAGGTTACCAAAGAACAGGGAAACGCTTG | 3.61 | 3.21 | 0.635 | 0.163 | 0.531 | 1.06 | 0.0622 | 1.64 | 0.0488 | 2.11 | 0.612 | 1.93 | 1.35 | 0.909 | 2.36 | 2.59 | 0.733 | 1.17 | 0.342 |
| CCTCGGCGGACAGAAGGTCAGAGCTGTCCGCTTT | -0.348 | -0.163 | -2.18 | -2.03 | 0.787 | 1.26 | -0.667 | 1.57 | -0.497 | 2.52 | 2.77 | 2.53 | 1.99 | -0.44 | 1.64 | 1.05 | -0.714 | 0.473 | -0.703 |
